Calls of active or inactive are those of the source.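 How the source made its calls: active means compounds whose dose series gives a full or clear partial fitted curve of increased nuclear translocation; inconclusive means weak partial curve or effect only at the top dose; inactive means no dose-dependent translocation response.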
molecular target: Glucocorticoid receptor (Homo sapiens) (UniProt P04150); experiment: GR-GFP Redistribution (AID 450); settings: U2OS GR-GFP nuclear translocation, laser cytometry, 2 h; series mostly up to 20.6 µM
Sequence (P04150 whole entry, looked up): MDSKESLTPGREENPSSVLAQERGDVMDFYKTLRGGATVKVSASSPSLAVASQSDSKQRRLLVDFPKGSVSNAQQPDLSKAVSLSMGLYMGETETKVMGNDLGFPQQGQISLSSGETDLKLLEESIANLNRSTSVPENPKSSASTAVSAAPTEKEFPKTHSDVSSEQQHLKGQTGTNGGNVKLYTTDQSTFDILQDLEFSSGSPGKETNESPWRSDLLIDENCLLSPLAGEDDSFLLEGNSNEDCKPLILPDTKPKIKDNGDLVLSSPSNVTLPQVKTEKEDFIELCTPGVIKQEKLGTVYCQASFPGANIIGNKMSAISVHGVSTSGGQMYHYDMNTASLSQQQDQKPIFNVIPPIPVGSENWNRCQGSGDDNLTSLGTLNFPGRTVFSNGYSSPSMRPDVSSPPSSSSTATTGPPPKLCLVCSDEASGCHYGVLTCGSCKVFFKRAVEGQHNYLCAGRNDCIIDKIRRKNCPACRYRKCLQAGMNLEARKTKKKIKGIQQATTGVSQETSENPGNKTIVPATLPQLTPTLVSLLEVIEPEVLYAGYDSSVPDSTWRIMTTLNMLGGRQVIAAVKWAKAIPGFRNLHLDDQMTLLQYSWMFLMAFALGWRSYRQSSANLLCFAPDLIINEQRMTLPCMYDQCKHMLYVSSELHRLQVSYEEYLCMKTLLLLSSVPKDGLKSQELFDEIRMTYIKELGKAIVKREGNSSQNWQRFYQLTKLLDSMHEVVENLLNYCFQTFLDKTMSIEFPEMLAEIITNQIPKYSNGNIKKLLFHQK
Potency means the concentration at half of the fitted maximal effect.

| Compound | Potency |
| --- | --- |
| Cc1cc(=O)n2[nH]cnc2n1 | > 20.6 µM (inactive) |
| CCCCCSc1nc(C)c(CC(=O)O)c(=O)[nH]1 | > 20.6 µM (inactive) |
| O=C(NC1CCS(=O)(=O)C1)N1CCCCC1 (centres undefined) | > 20.6 µM (inactive) |
| O=C(Cc1cscn1)c1ccc(O)cc1O | > 20.6 µM (inactive) |
| CC1(c2cnc(Nc3ccccc3)s2)CCC(=O)O1 (centres undefined) | > 20.6 µM (inactive) |
| CCCc1cc(=O)oc2c(CN3CCCC3)c(O)ccc12 | > 20.6 µM (inactive) |
| c1ccc(-c2nc(NCC3CCCO3)c3ccccc3n2)nc1 (centres undefined) | > 20.6 µM (inactive) |
| Cn1ncc(N=Cc2ccccc2O)c1C(=O)Nc1ccccc1 | > 20.6 µM (inactive) |
| Cc1sc(-n2c(C)ccc2C)c(C#N)c1C | > 20.6 µM (inactive) |
| Fc1ccc(C2C3=C(Nc4ncnn42)c2ccccc2OC3c2ccncc2)cc1 (centres undefined) | > 20.6 µM (inactive) |
| COc1ccc(C2/C(=C(/O)c3cnn(-c4ccccc4)c3C)C(=O)C(=O)N2CCN(C)C)cc1OC (centres undefined) | > 20.6 µM (inactive) |
| O=C(O)CCCC(=O)N1CCN(C(c2ccccc2)c2ccccc2)CC1 | > 20.6 µM (inactive) |
| CCOC(=O)C1=C(C)N=C2SC(C)C(=O)N2C1c1cccc(F)c1 (centres undefined) | > 20.6 µM (inactive) |
| COc1cccc(C2=CC(c3ccccc3)n3nnnc3N2)c1 (centres undefined) | > 20.6 µM (inactive) |
| CN(C)CCCN(CCCNC(=O)/C=N/O)Cc1ccccc1 | > 20.6 µM (inactive) |
| O=C(O)c1ccnc(C(=O)O)c1 | > 20.6 µM (inactive) |
| CN1CCc2c(C#N)c(N3CCCCC3)nc(N3CCOCC3)c2C1 | > 20.6 µM (inactive) |
| CC(=O)OCC(=O)[C@@]1(O)CC[C@H]2[C@@H]3CCC4=CC(=O)C=C[C@]4(C)[C@@]3(Cl)[C@@H](Cl)C[C@@]21C | 0.0078 µM (active) |
| CCOc1ccc(C2C(C(=O)c3ccc(C)o3)=C(O)C(=O)N2CCN2CCOCC2)cc1OC (centres undefined) | > 20.6 µM (inactive) |
| CCCOc1ccc(-c2nnc(N)s2)cc1 | > 20.6 µM (inactive) |

| Compound | Potency |
| --- | --- |
| Cn1cc(Cl)nc1C(O)c1ccccc1 (centres undefined) | > 20.6 µM (inactive) |
| Cc1cc(C)nc(N(C#N)CC(=O)N(c2ccccc2)C(C)C)n1 | > 20.6 µM (inactive) |
| CCCC(=O)N1CCN(c2nc(CC(C)C)c3c(c2C#N)CCC3)CC1 | > 20.6 µM (inactive) |
| COCCNC(=O)C(C#N)c1nc2ccccc2nc1N1CCN(Cc2ccc3c(c2)OCO3)CC1 (centres undefined) | > 20.6 µM (inactive) |
| CC1(C)Cc2nc(N)c(C(=O)NCCO)cc2CO1 | > 20.6 µM (inactive) |
| COC(=O)c1ccccc1OCc1cccc(C)n1 | > 20.6 µM (inactive) |
| Cc1cccc(C)c1N1C(=O)C2ON(c3ccccc3)C(c3ccncc3)C2C1=O (centres undefined) | > 20.6 µM (inactive) |
| CC(=O)/C=C(\C)NCCNc1c(F)c(F)c(CO)c(F)c1F | > 20.6 µM (inactive) |
| CCOC(=O)C1=C(C)OC(N)=C(C#N)C1c1cc2ccccc2nc1N1CCCCC1 (centres undefined) | > 20.6 µM (inactive) |
| O=C(c1nsnc1-c1ccccc1O)N1CCCCC1 | > 20.6 µM (inactive) |
| Cc1ccc2[nH]c3c(c2c1)CN(C(=O)CN1CCN(c2ccccn2)CC1)CC3 | > 20.6 µM (inactive) |
| CCC(=O)Nc1ccc(-c2nnc(-c3ccccc3)o2)cc1 | > 20.6 µM (inactive) |
| CCn1nnc(C(=O)O)c1C(=O)O | > 20.6 µM (inactive) |
| COc1ccc(C(=O)Cn2c(N3CCCCC3)nc3c2c(=O)n(C)c(=O)n3C)cc1OC | > 20.6 µM (inactive) |
| CCOC(=O)C(Oc1ccc(=O)[nH]n1)C(C)=O (centres undefined) | > 20.6 µM (inactive) |
| Cc1ccc(/C=c2\sc3n(c2=O)CN(c2ccc(Br)cc2)CN=3)o1 | > 20.6 µM (inactive) |
| COc1ccc(-c2nc3n(n2)C(=O)CC(c2ccco2)S3)cc1 (centres undefined) | > 20.6 µM (inactive) |
| CC(=O)c1c(C)c2c(n1CCN(C)C)CCCC2 | > 20.6 µM (inactive) |
| CC(C)CC(C(=O)O)C(C)CC(=O)Nc1ccn(-c2ccccc2)n1 (centres undefined) | > 20.6 µM (inactive) |
